FBA Mtb inh – inhibitors of M. tuberculosis fructose-bisphosphate aldolase; AID 588726; inhibition, % at 1 µM; hit rate 2.3% among 360,000; purified M. tuberculosis FBA, fluorescence read-out; P9WQA3; in the data active = inhibition above about 27%
FadD28 binding – inhibitors of Mycobacterium tuberculosis FadD28 bisubstrate binding. FadD28 bisubstrate probe binding, fluorescence polarization. inhibition, % at 12.5 µM. hit rate 0.22% among 360,000; in the data active = inhibition above about 8.5%, passing the limit was not always enough; inconclusive = no clear call, values can overlap the other calls
Mtb hypoxia inh – inhibitors of hypoxia-regulated fluorescent reporter in Mycobacterium tuberculosis. fluorescence inhibition, % (no concentration beside the values). hit rate 0.1% among 300,000. M. tuberculosis hypoxia-regulated fluorescent reporter, fluorescence; in the data active = fluorescence inhibition mostly above about 23%, no sharp cut-off; inactive = mostly below about 17%
Rv3671c inh – inhibits the M. tuberculosis serine protease Rv3671c. P9WHR9. inhibition, % at 5.96 µM. hit rate 0.048% among 320,000. AID 2606; in the data active = inhibition above about 38%;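 note: extracellular domain of Rv3671c used as enzyme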
Target sequence (P9WHR9 whole entry, looked up, the tested form may be a part): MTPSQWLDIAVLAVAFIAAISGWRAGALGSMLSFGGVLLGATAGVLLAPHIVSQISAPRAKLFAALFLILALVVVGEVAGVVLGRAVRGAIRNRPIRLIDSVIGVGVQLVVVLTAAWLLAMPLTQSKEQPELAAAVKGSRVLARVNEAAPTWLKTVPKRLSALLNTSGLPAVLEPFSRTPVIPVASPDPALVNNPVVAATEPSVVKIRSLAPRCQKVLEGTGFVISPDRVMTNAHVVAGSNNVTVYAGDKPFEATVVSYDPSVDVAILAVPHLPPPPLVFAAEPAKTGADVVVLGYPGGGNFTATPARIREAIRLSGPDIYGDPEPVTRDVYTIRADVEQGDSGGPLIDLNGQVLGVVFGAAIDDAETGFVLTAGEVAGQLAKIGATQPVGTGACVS
Mtb UGM inh – Mtb UDP-galactopyranose mutase inhibition. purified UGM, fluorescence polarization probe displacement. hit rate 0.06% among 320,000. P9WIQ1. inhibition, % at 10 µM; in the data active = inhibition above about 10%, passing the limit was not always enough; inconclusive = no clear call, values can overlap the other calls
GDH-TPI counter – inhibits GDH-TPI coupling enzymes, artifact for Mtb FBA screen. GDH-TPI coupled enzyme counterscreen, NADH absorbance. hit rate 1.2% among 360,000. inhibition, % at 4.8 µM; in the data active = inhibition above about 30%
A number is an active result; 0 = inactive; ? = inconclusive; - = no result given; + = active, no number. Most compounds without a hit are left out; they make up all but 3.5% or so of the library.

SMILES | FBA Mtb inh | FadD28 binding | Mtb hypoxia inh | Rv3671c inh | Mtb UGM inh | GDH-TPI counter
N#Cc1nc(-c2cccs2)oc1NCc1ccccc1 | + | 0 | - | 0 | 0 | 0
CCOC(=O)c1oc2nc(C(C)C)c3c(c2c1N)CC(C)(C)OC3 | 149.4 | 0 | - | - | - | 0
O=C(NN=Cc1ccco1)c1cc(-c2ccc(Br)s2)[nH]n1 | - | - | 0 | - | - | -
COc1ccc(-c2cc3ccc(OCC(C)=O)cc3oc2=O)cc1 | 155 | 0 | - | 0 | 0 | 0
Cc1ccc(/C=N/NC(=O)c2ccc3c(c2)OCCO3)s1 | 0 | 0 | - | 0 | 0 | 0
CN(C)c1ccc(C=NNc2nc3c([nH]2)c(=O)n(C)c(=O)n3C)cc1 | 0 | 0 | 0 | - | - | 47
CCN(C(=O)COC(=O)c1ccccc1NCCO)C1CCS(=O)(=O)C1 (configuration not stated) | 129 | 0 | 0 | 0 | 0 | 0
Cc1ccc(N/C=C2\C(=O)N(c3ccc(F)cc3F)C(c3cccnc3)S2(=O)=O)cc1 (configuration not stated) | 0 | 0 | 0 | 0 | 0 | 66
C=CCC(CC(=O)NCCO)C(=O)NC(COC(=O)C(CC=C)Cc1ccc(F)cc1)c1ccccc1 (configuration not stated) | - | - | 0 | - | - | -
CCC(C)NC(=O)CCC(=O)OC1O[C@H]2OC3(C)CC[C@H]4[C@H](C)CCC(C1C)C24OO3 (some centres not stated) | 0 | 0 | 74.1 | - | 0 | 0
O=C(NNC(=O)c1ccc([N+](=O)[O-])cc1)c1ccc(NS(=O)(=O)c2cccs2)cc1 | 0 | 19 | 0 | 0 | 0 | 0
Nc1nc(=S)c2ncn(C3CCCCC3)c2[nH]1 | 0 | - | 0 | - | - | 30.7
CN(C)C=NS(=O)(=O)c1ccc(Cl)c(Cl)c1 | - | - | 0 | - | - | -
C#CCOCCOCCOCCNc1nc(OC)nc(N2CCN(C(=O)C(CCCCN)n3cc(C(N)CO)nn3)CC2)n1 (configuration not stated) | - | - | 0 | - | - | -
CCOC(=O)c1ccc(N=C2C(=S)N(c3ccc(C(=O)OCC)cc3)C(=N)N2N=Cc2ccccc2)cc1 | - | - | 0 | - | - | -
COc1ccc(C2C3=C(CCCC3=O)N(CC(=O)O)C3=C2C(=O)CCC3)cc1Cl | 178 | 0 | 0 | 0 | 0 | 0
Cc1ccc(S(=O)(=O)N(C)CC2Oc3ccc(NC(=O)Nc4c(C)noc4C)cc3CC(=O)N(C(C)CO)CC2C)cc1 (configuration not stated) | - | - | 0 | - | - | -
CC1COC(=O)C(Cc2ccc(F)cc2)CC=CCC(CC(=O)N(CCO)Cc2ccccc2)C(=O)N1 (configuration not stated) | - | - | 0 | - | - | -
CC(/C=N/NC(=O)Cc1cccn1C)=C\c1ccco1 | 0 | 0 | - | 0 | 0 | 40
CCOc1cc(/C=N/NC(=O)c2cc3c(ccc4ccccc43)o2)ccc1O | 0 | 0 | - | - | 0 | 44
O=C(CNC(=O)OCc1ccccc1)Oc1ccc2ccc(=O)oc2c1 | + | 0 | 0 | 0 | 0 | 0
COc1ccc(C=NNc2ccc(S(=O)(=O)Nc3ccccc3C(=O)O)cc2[N+](=O)[O-])c(OC)c1 | 0 | 31.7 | 0 | 0 | 0 | 0
COC(=O)C1=C(C(=O)OC)C2Nc3ccccc3[C@@]23CC(C(=O)OC)N(C(=O)c2ccco2)C3=N1 (some centres not stated) | - | - | 0 | - | - | -
COc1cc(/C=N/Nc2cc(C)nc(NS(=O)(=O)c3ccccc3)n2)ccc1O | 0 | 0 | - | 0 | 0 | 53.6
CC(=O)Nc1ccc(N=Nc2ccccc2)cc1 | 0 | 0 | 0 | 0 | 0 | 36
SMILES | FBA Mtb inh | FadD28 binding | Mtb hypoxia inh | Rv3671c inh | Mtb UGM inh | GDH-TPI counter
Cc1nc2ccccc2c2nc(NC(=O)C(F)(F)F)nn12 | 0 | 0 | 0 | 0 | 0 | 0
CC12CN3CCN(CC(C3)C1=NN=Cc1cccc([N+](=O)[O-])c1)C2 | - | - | 0 | - | - | -
CCc1cc(=O)oc2cc(C)cc(OCC(=O)NCCc3c[nH]c4ccccc34)c12 | 0 | 0 | - | 0 | 0 | 0
O=C(NN=Cc1cn(-c2ccccc2)nc1-c1cc2ccccc2o1)c1c[nH]c2ccccc12 | - | - | 0 | - | - | -
Cc1nc(N)c(C#N)c(-c2cccnc2)c1-c1ccccc1 | 0 | 0 | 0 | 0 | 0 | 0
C(=NN=Cc1cccs1)c1cccs1 | - | - | 0 | - | - | -
COc1ccc(-c2cc(C(F)(F)F)c(C#N)c(=O)[nH]2)cc1 | + | 0 | 0 | 0 | 0 | 0
COc1cc2oc3ccc(C#Cc4ccc(N)cc4)cc3c(=O)c2cc1OC | 0 | 0 | 0 | 0 | 0 | 0
CCOC(=O)Cn1c(=O)cc(C)c2ccccc21 | 0 | 0 | 0 | 0 | 0 | 0
COc1cc(-c2ccc3c(=O)c4ccccc4n(C)c3c2)cc(OC)c1OC | 0 | 0 | - | 0 | 0 | 0
CCN(CC)c1ccc(C=Nc2ccccc2C)c(O)c1 | 0 | 0 | 0 | 0 | 0 | 37
CCn1cc(CN2CCC(C(=O)Nc3ccc(Oc4cccnc4)cc3)CC2)c(C)n1 | 0 | 13 | 0 | 0 | 0 | 0
O=C1CC(c2ccc(F)cc2)CC2=C1C(c1ccc([N+](=O)[O-])o1)Nc1ccccc1N2 (configuration not stated) | 0 | 0 | 0 | 0 | 0 | 38
NC(=NO)c1ccccc1-n1cccc1 | - | - | 0 | - | - | -
CCOC(=O)CNC(=O)N1Cc2cc(-c3ccc(OC)cc3)ccc2-n2nncc2C1 | 124 | 0 | - | - | - | -
CCN(CC)C(=O)CN1C(=O)C2(NC(=O)c3ccccc3N2)c2ccccc21 (configuration not stated) | 0 | 0 | - | 0 | 0 | 0
O=C(O)c1ccccc1NS(=O)(=O)c1ccc(NN=Cc2ccccc2F)c([N+](=O)[O-])c1 | 0 | 0 | 0 | 0 | 0 | 31.6
COc1ccc(C=C2Oc3ccccc3C2=O)cc1 | - | - | 0 | - | - | -
Cn1cc(C=C(C#N)C#N)c2ccccc21 | 0 | 0 | 0 | 0 | ? | 0
O=C(CCCN1C(=O)c2cccnc2C1=O)Nc1ccc(F)cc1Cl | + | - | 0 | 0 | 0 | 0
CCCCCCC[n+]1ccc(-c2cc[n+](CCCCCCC)cc2)cc1 | 0 | 0 | 81 | 0 | 0 | 0
COC(=O)c1c(NC(=O)CN2C(=O)NC3(CCCCC3C)C2=O)sc2c1CCC2 (configuration not stated) | 0 | 0 | 29 | 0 | 0 | 0
N#Cc1c(-c2ccccc2)cc(-c2ccccc2)[nH]c1=O | 0 | 0 | 0 | 0 | 0 | 0
O=C(Nc1cccc(-c2csc(Nc3ccc(Cl)cc3)n2)c1)c1cc([N+](=O)[O-])cc(C(F)(F)F)c1 | 0 | 0 | 0 | 0 | 0 | 41
CCOc1cccc(C=NNc2ccc(S(=O)(=O)Nc3ccccc3C(=O)O)cc2[N+](=O)[O-])c1O | 0 | 17.3 | 0 | 0 | 0 | 0
Cc1ccc(C(=O)OCC(=O)Nc2ccccc2)cc1S(=O)(=O)N1CCCCC1 | 0 | 0 | 35 | 0 | 0 | 0
CC1(C(=O)N2CC3(CC(c4cccc([N+](=O)[O-])c4)=NO3)CC2C(=O)NCC(N)=O)CC1 (configuration not stated) | - | - | 0 | - | - | -
